Test results from PubChem BioAssay AID614 (Sanford-Burnham Center for Chemical Genomics, 2007).
Out of some 21,000 compounds screened, fewer than 10 were called active.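 How the source made its calls: active means inhibition above 50% at the 20 µM single-dose screen; inactive means the rest.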 A selection follows.

Each compound was assayed against Alkaline phosphatase, tissue-nonspecific isozyme (Homo sapiens) (UniProt P05186) (assay: human TNAP enzyme inhibitors, primary screen, biochemical, colorimetric, phosphate release readout (AID 614)). Conditions: purified TNAP, pNPP, malachite green phosphate absorbance; at 20 µM; stronger effect = higher value.
Alkaline phosphatase, tissue-nonspecific isozyme (Homo sapiens), sequence (P05186 whole entry, looked up): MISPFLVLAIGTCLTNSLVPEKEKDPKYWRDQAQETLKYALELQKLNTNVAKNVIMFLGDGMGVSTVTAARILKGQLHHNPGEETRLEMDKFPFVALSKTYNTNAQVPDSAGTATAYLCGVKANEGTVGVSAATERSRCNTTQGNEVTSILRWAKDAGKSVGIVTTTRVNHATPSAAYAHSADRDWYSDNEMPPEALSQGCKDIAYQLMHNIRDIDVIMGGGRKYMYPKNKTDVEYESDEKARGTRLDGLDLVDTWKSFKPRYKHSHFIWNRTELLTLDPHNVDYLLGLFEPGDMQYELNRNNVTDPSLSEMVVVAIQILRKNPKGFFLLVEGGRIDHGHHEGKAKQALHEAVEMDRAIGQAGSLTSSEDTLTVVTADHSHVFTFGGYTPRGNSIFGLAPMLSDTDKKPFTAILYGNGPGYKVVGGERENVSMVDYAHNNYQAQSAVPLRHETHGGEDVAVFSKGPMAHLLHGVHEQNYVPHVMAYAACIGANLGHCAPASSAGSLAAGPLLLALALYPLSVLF

inhibition, inactive:
CCOC(=O)CC1=CC(=O)Nc2ccccc2N1 2.4%, Cc1cc(C)cc(OCc2nnc(SCC(=O)OC3CCCCC3)o2)c1 -4.5%, COC(=O)c1nc(NC(=O)c2ccc(Cl)cc2)n[nH]1 1.5%, CCC1SC2=NCCN2C1(O)c1ccc(Cl)cc1 (configuration not stated) 3.8%, CCSc1nc(=S)n(CC)c(C)c1C(C)=O 5.7%, Cc1ccc2nc(NC3=NCN(CCc4ccccc4)CN3)nc(C)c2c1 10.4%, O=C(CN(c1ccc2c(c1)OCCO2)S(=O)(=O)c1ccccc1)Nc1ccc2c(c1)OCO2 5.3%, O=S(=O)(NCC1CCCO1)c1ccc2ccccc2c1 (configuration not stated) 8.8%, CCn1c(SCC(=O)Nc2nc3ccc(OC)cc3s2)nnc1-c1ccoc1C 1.9%, CSCC[C@H](NC(=O)NCc1cccs1)C(=O)O -0.1%, COC(=O)c1ccc(CSc2nncn2C)cc1 11%, COc1cccc(N(CC(=O)Nc2cccc(F)c2)S(C)(=O)=O)c1 0.7%, CCOP1(=O)C=C(C(C)(C)C)OC1c1ccc(F)cc1 (configuration not stated) -0.2%, CCN1CCN(C(=O)c2ccccc2N(C)S(=O)(=O)c2ccc(C)cc2)CC1 11.4%, Nn1c(SCC(=O)NC(=O)NC2CCCC2)nnc1-c1ccccc1F 15.5%, CCCn1c(SCC(=O)c2ccc3c(c2)OCCO3)nnc1C(C)C 11.4%, O=C(Nc1cccc2c1CCCC2)C1CCN(C(=O)NC2CCCCC2)CC1 15.2%, COc1ccc2c(c1)C(C)=CC(C)(C)N2C(=O)CNCc1ccc2c(c1)OCO2 6.2%, COc1ccc(NS(=O)(=O)c2ccc(NC(=O)C(C)(C(F)(F)F)C(F)(F)F)cc2)nn1 3.4%, Cc1ccc(C(=O)CS(C)(=O)=O)cc1 -1.2%, Clc1ccc(CSc2nnc([C@@H]3CCCN3)o2)cc1 13%, COC(=O)C1C(=O)CC(C)(O)C(C(=O)OC)C1c1ccc2c(c1)OCO2 (configuration not stated) 9.9%, CN(C)Cc1c(C#N)c2ccccc2n1C -22.9%, C=CCn1c(CC(=O)Nc2cccc(OC)c2)nnc1SCC(=O)NC1CCCCC1 -6.2%, Cc1cc(Br)ccc1NC(=O)C1CCCO1 (configuration not stated) 0%, Cc1ccc(C(=O)CSc2nc3ccccc3c(=O)n2N)o1 6%, CCCCC(CCC(=O)Nc1ccc(C(=O)OCC)cc1)C(=O)O (configuration not stated) 6%, Fc1cnc(N2CCOCC2)nc1NCc1ccccc1 -0.4%, CCOC(=O)CN(C(=O)CN1CCOCC1)c1ccc(Br)cc1 -1.5%, O=C(O)COc1nsnc1N1CCOCC1 10.4%, O=C1CCC(C(=O)Nc2ccc(OC(F)F)cc2)N1 (configuration not stated) 21.3%, Cc1cccc(Cn2c(N3CCN(c4ccccc4)CC3)nc3c2c(=O)n(C)c(=O)n3C)c1 8.8%, O=C1CC(N2CCN(C(c3ccccc3)c3ccccc3)CC2)C(=O)N1 (configuration not stated) 7.9%, COC(=O)c1ccc(N(CC(=O)NC2CCCC2)C(=O)CNC(=O)c2ccco2)cc1 0%, Cc1ccc(C)c(NC(=O)C2CCCN2C(=O)OC(C)(C)C)c1 (configuration not stated) -3.4%, O=C(NCc1ccc(Cl)cc1)c1cc2c(nc3sccn32)s1 12.4%, CN(C)CCCNc1c2c(c(C#N)c3nc4ccccc4n13)CCC2 0%, Cc1c(C(=O)OCc2cc(=O)n3cc(Br)ccc3n2)oc2ccccc12 -2.2%, Cc1ccc(Oc2ccc(N)cc2)cc1 15%, Cc1cc(N2CCCC2)n2nc(C)c(-c3ccccc3)c2n1 8.2%, CC(C)C1Cc2c(sc3c2c(=O)n(-c2ccccc2)c2nncn32)CO1 (configuration not stated) 10.1%, COC(=O)c1cc(OC)c(OC)cc1NC(=O)C1CCCO1 (configuration not stated) 6%, CC(=O)N1CCN(C(=O)Nc2cccc(C(F)(F)F)c2)CC1 -0.7%, CCCC(=O)Nc1ccc2c(c1)nc1n2CCSC1 3.5%, O=C(CSc1nnc(-c2ccoc2)o1)N1CCOCC1 -1.3%, c1cnc(NC2C3CC4CC(C3)CC2C4)nc1 (configuration not stated) 3.8%, N#CC(C(N)=O)=C1CCC2(CC1)OCCCCO2 13.2%, Cc1ccc(S(=O)(=O)N2CCC(N3CCCCCC3)CC2)cc1 7%, COc1ccc(-c2nnc(SCC(=O)c3ccco3)n2-c2ccccc2)cc1 2.3%, O=C(c1cccc(S(=O)(=O)N2CCOCC2)c1)N1CCOCC1 6.8%, CCc1ccc(N2CC(C(=O)NC3=NCCS3)CC2=O)cc1 (configuration not stated) -4.1%, COC(=O)[C@H](Cc1ccccc1)NC(=O)N1CC(C)OC(C)C1 (some centres not stated) 6.7%, CC(C)OCCCNc1nc2c(c(=O)n(Cc3ccccc3F)c(=O)n2C)n1C 11.4%, N#Cc1c2c(c(-c3ccccc3)[nH]c1=O)CCCC2 9.6%, Cc1ccc(C(C(=O)NC2CCCC2)N(Cc2ccco2)C(=O)CCC(=O)Nc2ccccn2)cc1 (configuration not stated) 7.3%, COc1c(O)cccc1-c1nnn(CCC(=O)OCC(=O)c2ccccc2)n1 2.2%, O=C(O)c1cscn1 4.2%, O=C(CSc1nnc(-c2ccccn2)n1-c1ccccc1)Nc1ccc2c(c1)OCO2 3.6%, COc1ccc(C(=O)Nc2ccc(S(=O)(=O)Nc3onc(C)c3C)cc2)cc1OC 0.4%, CCOC(=O)C1=C(C)NC(=O)N(C(C)=O)C1c1ccc(Cl)cc1 (configuration not stated) 10%, O=C(NCCSc1ccccc1)c1ccco1 13.2%, CCc1nc2ccccc2n(CCOCCOCCn2c(=O)c(CC)nc3ccccc32)c1=O 8.8%, COc1cccc(N(CC(=O)Nc2cccc(N(C)S(C)(=O)=O)c2)S(C)(=O)=O)c1 0%, CS(=O)(=O)N1CCN(C(=O)c2cc3ccccc3oc2=O)CC1 11.1%, COc1ccc(CNC(=O)c2c(C)cc(=O)oc2C)cc1OC 11.6%, COc1ccc(-n2c(SCC(=O)OC(C)C)nnc2-c2ccccn2)cc1 7.8%, CCN(CC)S(=O)(=O)c1cccc(C(=O)Nc2ccccc2)c1 3.8%, Cc1cc(C)nc(SCc2nnc(SCC(=O)OC3CCCCC3)o2)n1 2.9%, CNC(=O)c1nnn(-c2ccccc2)c1C(=O)NC 6.4%, COC(=O)c1ccc(NC(=O)CSc2nnc(CNc3ccc(OC)cc3)n2C)cc1 -7.8%, CCc1nc2oc3ccccc3c(=O)c2c(=O)n1Cc1ccc(OC)cc1 6.6%, CCOC(=O)c1cc2cc(C)ccc2[nH]1 -8.6%
